The full list was thinned out, with hits kept by preference.
TbPYK inhibitor: T. brucei pyruvate kinase inhibition; Potency, µM (titrated, usually from 76.8 µM), without a hit: at the top dose activity, negative = inhibition, actives largely listed as inhibitors; AID 624173; 0.12% of 410,000 active; Q57TT1; TbPYK enzyme, Kinase-Glo Plus ATP luminescence, 45 min; further: potency means the concentration at half of the fitted maximal effect; on the % scale 0 is the no-effect control and ±100 the full control effect; nearly all actives have a fitted effect of over 50% in size
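T. brucei PYK with substrate was exposed to pin-transferred compounds across a concentration series, then started with 130 uM ADP (final). After 45 min at room temperature, Kinase-Glo Plus luminescence was read, normalized and curve-fitted.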
FBPA Giardia inh: blocks Giardia fructose-bisphosphate aldolase activity | 0.71% of 290,000 active | purified Giardia FBPA | A8B2U2 | Potency, µM (highest dose often 59.6 µM), for inactives: top-dose activity, negative = inhibition, actives largely listed as inhibitors; further: potency means the concentration at half of the fitted maximal effect; on the % scale 0 is the no-effect control and ±100 the full control effect; nearly all actives have a fitted effect of over 55% in size
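40 nM FBPA preincubated 10 min at RT with compound (up to 57.5 uM final), then substrate plus GAPDH/TPI/NAD/arsenate coupling and diaphorase/resazurin added. Fluorescence read after 20 min at RT, 525/598 nm.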
Sm TGR inh: S. mansoni TGR enzyme inhibition; AID 485364; Potency, µM (titrated, usually from 114 µM), for inactives: top-dose activity change, negative = inhibition, actives largely listed as inhibitors; purified TGR, DTNB reduction, TNB absorbance 405 nm; Q962Y6; 3% of 360,000 active; further: potency means the concentration at half of the fitted maximal effect; on the % scale 0 is the no-effect control and ±100 the full control effect; nearly all actives have a fitted effect of over 60% in size
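First, TGR (20 nM dispensed) and NADPH were mixed with compound. Second, a 15 min room-temperature incubation followed. Third, further NADPH and then DTNB were added to start the reaction. Finally, TNB absorbance was monitored kinetically.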
LmPK inh: inhibitors of Leishmania mexicana pyruvate kinase | Q27686 | purified LmPK, Kinase-Glo ATP luminescence, 1 h | Potency, µM (doses to about 57.5 µM), for inactives: at the highest dose activity change, negative = inhibition, hits mostly inhibitors | 0.37% of 290,000 active | AID 1721; further: potency means the concentration at half of the fitted maximal effect; on the % scale 0 is the no-effect control and ±100 the full control effect
Target sequence (Q27686 whole entry, looked up): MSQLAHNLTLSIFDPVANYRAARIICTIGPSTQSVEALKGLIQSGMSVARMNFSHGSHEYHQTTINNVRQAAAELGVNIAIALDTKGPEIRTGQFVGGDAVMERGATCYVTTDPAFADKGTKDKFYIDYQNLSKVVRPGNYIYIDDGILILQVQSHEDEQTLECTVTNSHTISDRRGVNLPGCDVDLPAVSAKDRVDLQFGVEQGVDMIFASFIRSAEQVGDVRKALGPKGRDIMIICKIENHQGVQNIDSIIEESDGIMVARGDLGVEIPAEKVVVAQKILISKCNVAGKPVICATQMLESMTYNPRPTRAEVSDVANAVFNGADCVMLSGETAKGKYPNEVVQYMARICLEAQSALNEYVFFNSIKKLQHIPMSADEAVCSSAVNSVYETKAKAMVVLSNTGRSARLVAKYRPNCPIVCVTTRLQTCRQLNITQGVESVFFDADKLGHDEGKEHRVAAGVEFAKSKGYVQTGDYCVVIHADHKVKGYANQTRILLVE
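In 50 mM imidazole pH 7.2 with 7 mM MgCl2, LmPK (0.1 nM) turned over PEP (0.5 mM) and ADP (0.1 mM) for 1 h at room temperature. Luciferase read-out of ATP.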
Shiga toxin inh: blocks Shiga toxin action in Vero cells; inhibition, % at 38.7 µM; 9.2% of 290,000 active; AID 2315; Vero cells, Shiga toxin protein synthesis inhibition reporter; in the data active means inhibition mostly above about 28%, no sharp cut-off; inactive means mostly below about 43%; further: 0% is about no effect
CHX counter: counter-screen for Shiga toxin inhibitors: cycloheximide protein synthesis inhibition | 12% of 300,000 active | cell reporter, cycloheximide protein synthesis inhibition counterscreen | AID 2314 | max response, %; in the data active means max response mostly above about 13%, no sharp cut-off; inactive means mostly below about 14%; further: read at 38.3 µM for the half of the compounds with a filed dose; 0% is about no effect
* hit, by the source's call; ? = inconclusive; . = no result shown; [ ] = remark or other dose. Unless noted, the call rests on the fitted dose curve; in most records, active means well fitted curve in the direction sought with a large enough effect; inconclusive means small, poorly fitted or top-dose-only effect, or another doubt; inactive means no such curve, though single readings can be large; an effect the other way counts as inactive or inconclusive.

SMILES | TbPYK inhibitor | FBPA Giardia inh | Sm TGR inh | LmPK inh | Shiga toxin inh | CHX counter
COc1ccc(C[C@@H]2CN3C(=NC[C@@H]3C)N2C[C@H](C)NC(=O)CCC2CCCCC2)cc1 | -3% | -6% | 25µM* | -7% | -3 | 1
Cc1ccc2nc(-c3cc(-c4ccccc4)no3)cn2c1 | 0% | 0% | 15% | -3% | 114* | 49*
O=C(NC1CCCCCC1)c1ccc(N2CCCC2=O)cc1 | -4% | 1% | -9% | ? | 74* | 21
Cc1ccc(OCCCn2cc(C#N)c3ccccc32)cc1 | -2% | -22% | -2% | -1% | 68* | 24*
Cc1ccc(N2C(=O)[C@@H]3[C@H](C2=O)[C@H]2C=CC=NN2[C@@H]3C(=O)Nc2ccccc2)cc1 | -6% | ? | ? | -2% | 15 | 16*
COC(=O)CCC(=O)OC1(C)C(=O)C=C2C=C(c3ccsc3)OC=C2C1=O (stereo not drawn) | -4% | 6% | . | . | . | .
COc1ccc(C(CC(=O)Nc2cccc(C)c2C)N2Cc3ccccc3C2=O)cc1 (stereo not drawn) | -3% | . | -1% | . | . | .
O=c1nc(N/N=C/C=C/c2ccccc2)cn[nH]1 | -16% | -28% | -5% | ? | 67* | 37*
O=C(CSc1nnc(-c2ccccc2)c(-c2ccccc2)n1)NCCc1ccccc1 | 2% | . | -5% | . | . | .
C=CCn1c(SCC(=O)c2cccs2)nnc1-c1cccc(OC)c1 | -26% | -11% | ? | -7% | 37* | 18*
Cc1ccc(CNc2nc(Cl)c(C#N)s2)cc1 | -3% | 3% | 82% | -4% | 62* | 28*
C/C(=N\NC(=O)c1c(Cl)c(C)nn1C)c1cccc(NC(=O)C2CCCC2)c1 | 0% | 7% | 2% | 2% | 38 | 14*
COc1cc(C2C3=C(CCCC3=O)Nc3[nH]n(-c4ccccc4)c(=O)c32)ccc1O (stereo not drawn) | -11% | ? | ? | -1% | 7 | -3
C/C(=N\NC(=O)c1ccccc1Cl)c1c(O)n(C2CCCCC2)c(=O)[nH]c1=O | -2% | 14% | -23% | -8% | 35* | 32*
COc1ccc(-n2nc(C(=O)Nc3ccc(C)cn3)c3c4ccccc4n(C)c3c2=O)cc1Cl | -2% | . | 7% | . | . | .
Clc1cccc(Cl)c1CSc1nnc(-c2sccc2-n2cccc2)o1 | -9% | 1% | 2% | 2% | 95* | 20*
O=C(NC(Cc1ccccc1)c1ccc2c(c1)OCCCO2)c1ccc(F)cc1 (stereo not drawn) | 31% | -6% | -16% | -1% | 30 | 20
C#CCN(Cc1ccco1)C(=O)c1cc(COc2ccc(F)cc2Cl)on1 | 0% | ? | 0% | 1% | 47* | 15
O=C(c1ccco1)N1CCN(c2nc3ccccc3n3nnnc23)CC1 | -8% | 6% | -24% | -5% | 36* | 24*
COc1ccc(OC)c2sc(N(Cc3cccnc3)C(C)=O)nc12 | 0%[15.4 µM] | . | 2% | . | . | .
CC(=O)NNc1ncnc2c1cnn2-c1ccccc1 | -4% | 3% | -1% | -10% | 12 | 11
Cc1nc(NCc2ccccc2)c2nc(-c3ccccc3)n(CCN(C)C)c2n1 | . | 6% | . | . | . | .
Cc1c(N(C)C)nc2ccccc2c1N | 9% | -2% | -8% | -8% | -11 | -5
Cc1cc(C)c(-n2c(SCc3nc4ccccc4s3)n[nH]c2=O)c(C)c1 | -5% | -2% | 28% | 0% | 6 | 4
O=C(NCCc1csc(-c2cccc(F)c2)n1)c1cccs1 | 2% | . | 5% | . | . | .
SMILES | TbPYK inhibitor | FBPA Giardia inh | Sm TGR inh | LmPK inh | Shiga toxin inh | CHX counter
c1ccc(Nc2nc(-c3cccs3)cs2)nc1 | 4% | -12% | -3% | ? | 88* | 33*
O=C(Cn1nc(CNc2ccc(Cl)cc2)[n+]2c1CCCCC2)c1ccc(Br)cc1 | 3% | -3% | -10% | 2% | -16 | -6
Cc1nc2n(n1)C(c1ccccc1)C1=C(CC(c3ccco3)CC1=O)N2 (stereo not drawn) | 1% | 2% | 56µM* | -2% | 11 | -1
COc1ccc(-c2c(C#N)c(N)nc3c2CCC3)cc1 | 4% | 1% | -2% | 4% | 15 | 20*
Cc1ccc(C)c(S(=O)(=O)NCC(c2ccco2)N2CCc3ccccc3C2)c1 (stereo not drawn) | 0% | . | 1% | . | . | .
CNS(=O)(=O)c1ccc(NC(=S)Nc2ccc3c(c2)OCO3)cc1 | -15% | -27% | ? | 2% | 55* | 29*
CCc1nc(SCC(=O)N2CCN(C(=O)c3ccco3)CC2)c2c3c(sc2n1)CCCC3 | 5% | 8% | -22% | -2% | 15 | -2
O=C(/C=C/c1cccs1)Nc1nccs1 | -2% | 5% | 8% | -4% | 111* | 41*
Cc1cc(Br)ccc1NC(=S)NCCc1ccccc1 | -4% | . | -5% | 0% | 6 | 10
CC(=O)c1ccc(NC(=O)C2C3C=CC(O3)C2C(=O)O)cc1 (stereo not drawn) | 2% | 9% | -6% | -2% | 6 | 13
CCC(=O)Nc1nc2n(n1)C(c1ccc(OC)cc1)C=C(c1ccccc1)N2 (stereo not drawn) | . | -23% | 4.5µM* | -1% | 10 | 9
COc1ccc(-c2nnn3c2nc(NCCc2ccc(OC)c(OC)c2)c2ccccc23)cc1 | 0% | . | -1% | . | . | .
Cc1ccc(C(=O)N/N=C/c2cccc(OC(=O)/C=C/c3ccco3)c2)cn1 | -4% | -12% | ? | 7% | 86* | 33*
